PLK1 PBD inh: inhibitors of human PLK1 polo-box domain binding; Plk1 PBD binding of FITC phosphopeptide, fluorescence polarization; Potency, µM, most hits filed as inhibitors; hit rate 2.8% among 360,000; also: series mostly up to about 57 µM; nearly all actives have a fitted effect of over 65% in size
JMJD2A Tudor: blocks the human JMJD2A Tudor domain; O75164; AlphaScreen JMJD2A-Tudor / H3K4me3 peptide binding; Potency, µM (series often up to 114 µM), most hits filed as inhibitors; hit rate 4.4% among 390,000; also: nearly all actives have a fitted effect of over 50% in size
Target sequence (O75164 whole entry, looked up, the tested form may be a part): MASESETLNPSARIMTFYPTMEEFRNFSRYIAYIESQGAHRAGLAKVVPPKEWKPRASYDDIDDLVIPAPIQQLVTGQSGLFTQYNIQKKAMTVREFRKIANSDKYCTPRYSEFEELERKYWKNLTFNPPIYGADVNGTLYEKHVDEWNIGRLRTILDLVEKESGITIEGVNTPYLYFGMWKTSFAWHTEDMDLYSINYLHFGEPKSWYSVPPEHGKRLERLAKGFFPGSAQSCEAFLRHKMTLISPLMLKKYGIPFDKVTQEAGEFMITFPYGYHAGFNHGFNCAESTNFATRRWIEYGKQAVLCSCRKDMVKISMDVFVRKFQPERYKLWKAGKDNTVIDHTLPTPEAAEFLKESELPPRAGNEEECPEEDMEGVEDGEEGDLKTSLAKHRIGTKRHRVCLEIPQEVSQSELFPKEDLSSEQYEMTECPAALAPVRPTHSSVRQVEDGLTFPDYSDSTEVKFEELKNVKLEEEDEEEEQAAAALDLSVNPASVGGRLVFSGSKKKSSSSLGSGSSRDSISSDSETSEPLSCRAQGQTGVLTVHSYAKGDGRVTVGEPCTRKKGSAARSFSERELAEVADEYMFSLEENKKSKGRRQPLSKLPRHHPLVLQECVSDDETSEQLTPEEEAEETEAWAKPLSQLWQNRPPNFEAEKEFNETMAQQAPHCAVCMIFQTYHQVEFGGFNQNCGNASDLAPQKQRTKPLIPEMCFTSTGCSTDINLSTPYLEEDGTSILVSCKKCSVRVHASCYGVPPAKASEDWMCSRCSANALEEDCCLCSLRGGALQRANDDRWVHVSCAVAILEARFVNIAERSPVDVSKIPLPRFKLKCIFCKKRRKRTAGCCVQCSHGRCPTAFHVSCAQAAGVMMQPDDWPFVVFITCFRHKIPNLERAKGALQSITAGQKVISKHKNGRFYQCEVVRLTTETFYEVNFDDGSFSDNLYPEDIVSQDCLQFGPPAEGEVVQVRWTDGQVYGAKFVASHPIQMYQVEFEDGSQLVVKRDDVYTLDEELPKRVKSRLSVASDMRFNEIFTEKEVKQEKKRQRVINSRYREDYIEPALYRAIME
HP1b binding inh: HP1-beta chromodomain-methylated histone interaction inhibition; AlphaScreen HP1-beta / biotin-H3K9me3 peptide binding; AID 540317; Potency, µM (top dose mostly 114 µM), usual class: inhibitors; P83916; hit rate 0.56% among 390,000; also: nearly all actives have a fitted effect of over 70% in size
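Compound inhibition of the preformed complex between 50 nM HP1-beta and 50 nM biotinylated H3K9me3 peptide was read by AlphaScreen. Buffer was PBS pH 7.4 with 0.01% Tween-20. Incubations ran 30 min at room temperature, with 10 ug/mL donor/acceptor beads.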
BAZ2B inh: BAZ2B (human) inhibition; Q9UIF8; Potency, µM (highest dose often 114 µM), actives largely listed as inhibitors; hit rate 4.4% among 360,000; AlphaScreen BAZ2B-H3K14Ac peptide displacement; also: nearly all actives have a fitted effect of over 60% in size
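Inhibition is scored as reduced AlphaScreen emission. The BAZ2B/b-H3(5-23)K14Ac complex (50 nM each) in PBS pH 7.4, 0.01% Tween-20 meets compound (up to 110 uM) for 30 min at RT before bead addition.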
G9a inh: inhibitors of human histone lysine methyltransferase G9a; Potency, µM (titrated, usually from 102 µM), usual class: inhibitors; AID 504332; hit rate 8.8% among 350,000; G9a H3K9 monomethylation, AlphaScreen, 2 h; Q96KQ7; also: nearly all actives have a fitted effect of over 75% in size
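Using a bead-based AlphaScreen, monomethylated H3K9 product from 2 h room-temperature reactions (G9a 20 nM, peptide 500 nM, SAM 20 uM) was detected with 0.5 ug/mL rabbit anti-H3K9me1 antibody.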
12-LOX inh: ALOX12 (human) lipoxygenase inhibition. P18054. purified 12hLO, xylenol orange hydroperoxide absorbance. Potency, µM (highest dose often 108 µM), usual class: inhibitors. hit rate 1.1% among 580,000. AID 1671190
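Purified human 12hLO (150 nM final) in 25 mM Hepes, 0.01% Triton X-100, pH 7.0 was preincubated 15 min at room temperature with compound. Then 40 uM arachidonic acid was added, 30 min. Hydroperoxide was read by Fe-XO absorbance ratio 573/405 nm.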
A number is an active result; i = inactive; ? = inconclusive; nt = no result shown; ! = repeats disagree; [ ] = remark or other dose. Shown are actives, neighbours in structure and some others; about 9% of the full set was active somewhere. Calls follow the shape of the dose curve; as a rule, active = well fitted curve in the direction sought with a large enough effect; inconclusive = small, poorly fitted or top-dose-only effect, or another doubt; inactive = no such curve, though single readings can be large; an effect the other way counts as inactive or inconclusive.

SMILES	PLK1 PBD inh	JMJD2A Tudor	HP1b binding inh	BAZ2B inh	G9a inh	12-LOX inh
Cc1cccc(C)c1Nc1nnc(SC/C(O)=C(\C#N)c2nc3ccccc3[nH]2)s1	i	i	i	i	14µM	i
CCCCCCCc1n[nH]c(=S)n1Cc1ccccc1	i	?	i	i	nt	?
COc1ccccc1OCc1n[nH]c(=S)n1Cc1ccccc1	i	32µM	i	i	13µM	i
CCOc1ccccc1NC(=O)CCS(=O)(=O)c1ccc(Br)cc1	30µM	16µM	35µM	13µM	13µM	i
O=C(c1cccc([N+](=O)[O-])c1)N1CC2C3C=CC(C3)C2C1 (configuration not stated)	i	i	i	i	i	i
Cc1cccc(NC(=O)Nc2ccccn2)c1C	i	i[11.4 µM]	i	i	i	i
CC1CCN(CCOc2ccc3c(=O)c(-c4ccccc4)coc3c2)CC1	nt	nt	nt	nt	nt	i
CNc1cc(F)nc(F)n1	9.47µM	?	i	i	i	i
Cc1ccccc1CNC(=O)C(=O)Nc1nccs1	i	i	i	nt	12.6µM	i
NC(=S)N=Nc1ccc(NN=C(N)N)cc1	3.8µM	11µM	4µM	40µM	?	?
Cc1ccccc1C(=O)Oc1cc(-c2ccc3c(c2)OCO3)cc(=O)c2c(C)oc(C)c12	nt	i	i	?	14µM	?
CN(CC(=O)Nc1ccccc1F)CC(=O)Nc1ccc(F)c(F)c1F	i	i	i	i	i	i
CC(=O)N1CCN(CC(=O)Nc2ccccc2C(=O)Nc2ccccc2)CC1	i	i	i	nt	nt	i
CCOc1ccccc1C1c2[nH]c3ccccc3c2C[C@H]2C(=O)N(C3CCN(Cc4ccccc4)CC3)CC(=O)N12 (some centres not stated)	i	?	i	?	?	i
CCc1nn(C(CC)C(=O)NCc2cccc(OC)c2)c(=O)c2cc3occc3n12 (configuration not stated)	?	i	i	i	i	i
CCCn1c(C(C)NS(=O)(=O)c2ccccc2)n[nH]c1=S (configuration not stated)	i	?	i	i	20µM	i
COc1cc(OC)cc(C(=O)/C(=C\c2ccco2)c2nc3ccccc3o2)c1	nt	nt	nt	nt	nt	40µM
CS(=O)(=O)N(Cc1cccc(CN(C(C(=O)O)c2ccccc2)S(C)(=O)=O)c1)C(C(=O)O)c1ccccc1 (configuration not stated)	i	i	i	?	31.6µM	i
COC(=O)C1=C(C)N(Cc2ccccc2)C(=S)NC1c1cccc(Br)c1 (configuration not stated)	nt	nt	nt	nt	nt	39.8µM
COc1ccccc1NC(=O)NCc1ccc(C)n1C	i	i	i	i	i[12.7 µM]	i
COCC(=O)N(C)[C@H]1C[C@H]2c3cc(-c4ccccc4)ccc3CCN2C(=O)[C@H]1[C@H](C)O	i	i	i	nt	nt	i
COc1ccc(/C(C)=C2\SC(=S)N(CCC(=O)O)C2=O)cc1	i	?	i	?	?	i
C[C@H](NC(N)=O)C(=O)Nc1ccc(N2CCOCC2)c(S(=O)(=O)Nc2ccc(Cl)cc2)c1	2.7µM	?	?	?	1µM	?
O=C(Nc1ccccc1C(=O)NC(Cc1ccc(O)cc1)C(=O)O)c1ccccc1 (configuration not stated)	i	i	i	i	45µM	i
CCCN(CCC)c1nc2ccccc2nc1C(C#N)C(=O)OCCOC (configuration not stated)	i	i	i	i	i	?
SMILES	PLK1 PBD inh	JMJD2A Tudor	HP1b binding inh	BAZ2B inh	G9a inh	12-LOX inh
O=C(NC1CCCCC1)c1cc(Sc2cccc(Cl)c2)nc2ccccc12	nt	nt	nt	nt	nt	i
COc1ccc(CNC(=O)[C@H](C)NC(=O)[C@@H]2Cc3ccccc3CN2)cc1	i	i	i	?	71µM	i
COc1ccc(NC(=S)NC(=O)c2ccc(Br)o2)cc1	i	i	i	i	i	i
O=C(Nc1ccccc1N1CCCC1)c1ccc2c(c1)OCO2	i	i	i	i	45µM	i
COc1cc(/C=C/c2ccc3c(Br)cc(Br)c(O)c3n2)ccc1O	23.8µM	i	i	i	i	i
O=C(CN1CC(=O)Oc2ccccc21)OCC(=O)c1cccc(Br)c1	i	39.8µM	i	8.91µM	44.7µM	nt
Cn1cc(CCCNC(=O)C2CC(=O)N(C3CC3)C2)cn1 (configuration not stated)	nt	nt	nt	nt	nt	i
COc1ccc(C(=O)N2CCC(n3cc(-c4nc(C)no4)nn3)C2)c(C)c1 (configuration not stated)	nt	nt	nt	nt	nt	i
Brc1ccc2ncnc(NCc3ccco3)c2c1	i	i	i	i	i	i
O=C(COC(=O)c1ccc(Br)o1)NCc1ccco1	i	79.4µM	i	nt	nt	i
CCn1nc(C(=O)Nc2ccccc2C)c(Cl)c1Cl	i	i	i	i	i	i
COCCn1c(SCC(=O)Nc2cc(Cl)ccc2OC)nnc1-c1cccc(C)c1	nt	nt	nt	nt	nt	i
O=C(Nc1cc(C(F)(F)F)ccc1N1CCCC1)c1ccc2c(c1)OCO2	i	i	i	i	45µM	i
CCc1nn(CCCC(=O)N2CCN(c3ccc(OC)cc3)CC2)c(=O)c2cc3occc3n12	i	?	i	?	?	i
CCOC(=O)Cn1c(CN2CCc3ccccc3C2)nc2c1c(=O)n(C)c(=O)n2C	i	i	i	i	40µM	i
Cc1occc1C(=O)Nc1sc2c(c1C(N)=O)CCCCC2	?	i	i	i	13µM	i
COc1cc(NC(=O)CCc2c(C)nc3cc(-c4ccccc4)nn3c2C)cc(OC)c1OC	nt	i	i	i	i	i
COc1ccccc1N1CCN(CC(O)COc2c(OC)cccc2OC)CC1 (configuration not stated)	i	i	i	i	14µM	i
CN(N=Cc1ccc(N(C)C)cc1)C(=O)c1ccccc1N	nt	nt	nt	nt	nt	i
Cc1csc(NC(=O)[C@@H]2C[C@H](c3cccc(C(F)(F)F)c3)N(Cc3cnn(C)c3)C2)n1	nt	nt	nt	nt	nt	i
O=C(O)c1cc(NC(=O)c2cccc(N3C(=O)c4ccccc4C3=O)c2)cc(C(=O)O)c1	i	i	i	i	nt	i
O=c1c2ccccc2nnn1CSc1nnc(-c2cccs2)n1Cc1ccccc1	30µM	?	?	i	i	i
S=C(NC1CCCCC1)N[C@H]1CO[C@H]2[C@@H]1OC[C@@H]2n1cc(-c2ccccn2)nn1	nt	nt	nt	nt	nt	i
O=C(Nc1cccc(-c2csc(Nc3ccccc3)n2)c1)c1cc([N+](=O)[O-])cc(C(F)(F)F)c1	i	i	i	i	50µM	i
O=C1NCCN1c1ccccc1	i	i	i	nt	nt	i
COc1ccc(S(=O)(=O)N2CCCCC2)cc1NC(=O)CCc1nc2ccccc2c(=O)[nH]1	i	i	i	i	?	i
NCCCC[C@@H]1NC(=O)c2cc([N+](=O)[O-])cc(F)c2NCCCC[C@@H](C(N)=O)NC(=O)CNC1=O	i	i	i	i	i	i
Cc1ccc(-n2c([S-])c(C(=O)Nc3ccc(OC(F)F)cc3)[n+]3ccc(C(=O)NCCO)cc23)cc1C	i	i	i	i	10µM	?
CCN1CCN(c2c(Cl)cccc2NC(=O)c2ccc([N+](=O)[O-])o2)CC1	nt	nt	nt	nt	nt	i

Assay outcomes as filed in PubChem BioAssay.
